As usually defined, the EC50 is the concentration needed to bring the measured effect to its halfway point.

These results are taken from PubChem BioAssay AID1245 (Sanford-Burnham Center for Chemical Genomics, 2008).

SMILES strings stand for the structures. Unmarked numbers belong to inactive results. Activity calls are given as the source filed them. The rule behind the calls is not given here.

The nature of the test: Bcl-B/Puma-BH3 peptide binding displacement, dose response, counter-screen for TR3-derived Bcl-B inhibitor project, biochemical, fluorescence polarization (AID 1245). The note with it: Bcl-B/FITC-Puma-BH3 fluorescence polarization binding. Background: Counterscreens check selectivity or assay interference.

In the case of `Cc1ccc(C)n1-c1ccc(Br)cc1C(=O)O`, the EC50 is 1 µM (active).

As for `Cc1cc(C)nc(/N=C(/N)Nc2cccc(N)c2)n1`, the EC50 was > 25 µM.
